Data taken from the supplement of paper PMC11732987, “Enantioselective OTUD7B fragment discovery through chemoproteomics screening and high-throughput optimisation” (Communications Chemistry, 2025).

Key:
Test in all cases: log2 ratio of Biotin-Ahx-Ub-VS probe labelling (fragment/DMSO); higher = less target engagement (more negative = stronger competition), active = hit call of the paper (q ≤ 0.05, log2 ratio ≤ -1)
Conditions in all cases: compound concentration: 200 uM; treatment time: 3 h
USP42 = biological target: T1, USP42 (UniProt Q9H9J4)
T1 sequence (whole entry): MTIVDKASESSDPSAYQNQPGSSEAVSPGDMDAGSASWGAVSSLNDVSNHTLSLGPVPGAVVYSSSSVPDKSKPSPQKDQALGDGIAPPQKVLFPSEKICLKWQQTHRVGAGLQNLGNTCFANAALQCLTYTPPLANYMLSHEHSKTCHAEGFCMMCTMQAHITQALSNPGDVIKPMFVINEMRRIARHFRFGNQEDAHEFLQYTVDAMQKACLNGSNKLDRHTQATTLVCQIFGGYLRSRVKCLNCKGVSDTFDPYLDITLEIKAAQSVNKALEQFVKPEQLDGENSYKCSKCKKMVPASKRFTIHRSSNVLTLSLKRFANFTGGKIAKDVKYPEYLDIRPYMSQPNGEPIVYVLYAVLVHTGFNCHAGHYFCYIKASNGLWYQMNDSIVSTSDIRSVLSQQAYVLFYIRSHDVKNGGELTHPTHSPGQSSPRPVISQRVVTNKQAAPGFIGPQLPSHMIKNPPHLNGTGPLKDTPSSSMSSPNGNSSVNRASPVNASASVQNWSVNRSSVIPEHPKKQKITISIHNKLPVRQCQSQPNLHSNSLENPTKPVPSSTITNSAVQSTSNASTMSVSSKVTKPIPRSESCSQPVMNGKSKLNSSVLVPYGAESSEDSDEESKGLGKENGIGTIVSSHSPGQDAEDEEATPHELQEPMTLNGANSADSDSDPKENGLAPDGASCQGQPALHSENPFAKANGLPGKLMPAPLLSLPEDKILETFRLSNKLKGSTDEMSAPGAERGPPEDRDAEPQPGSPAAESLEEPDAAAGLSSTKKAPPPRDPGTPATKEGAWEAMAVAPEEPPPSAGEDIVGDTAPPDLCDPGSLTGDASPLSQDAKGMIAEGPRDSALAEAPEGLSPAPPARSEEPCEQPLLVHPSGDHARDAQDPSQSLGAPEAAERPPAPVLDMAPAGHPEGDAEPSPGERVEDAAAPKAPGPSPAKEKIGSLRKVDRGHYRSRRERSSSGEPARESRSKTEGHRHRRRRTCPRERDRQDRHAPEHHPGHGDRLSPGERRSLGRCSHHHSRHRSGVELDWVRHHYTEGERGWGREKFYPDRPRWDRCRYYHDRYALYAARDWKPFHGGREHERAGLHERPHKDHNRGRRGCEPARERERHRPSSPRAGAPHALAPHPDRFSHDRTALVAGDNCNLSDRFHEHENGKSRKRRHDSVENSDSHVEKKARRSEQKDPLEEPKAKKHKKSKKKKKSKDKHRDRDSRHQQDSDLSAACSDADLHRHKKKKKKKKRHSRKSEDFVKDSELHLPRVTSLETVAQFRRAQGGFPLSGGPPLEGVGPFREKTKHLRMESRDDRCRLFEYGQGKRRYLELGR
Summary of the method: (§1)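 In triplicate, 495 µg of HEK293T lysate per sample was incubated with fragment at 200 µM or vehicle for 3 h. Biotin-Ahx-Ub-VS was then added to 0.5 µM final for 1 h, and labelled DUBs were captured with NeutrAvidin, digested with LysC and trypsin, and measured by diaPASEF LC-MS/MS. Data are average log2 fragment/vehicle ratios by unpaired t-test from global-median-normalised Spectronaut label-free quantities, restricted to proteins with ≥2 unique peptides.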

USP46 = USP46 (UniProt P62068)
Summary of the method: as §1

USP47 = biological target: T2, USP47 (UniProt Q96K76)
T2 sequence (whole entry): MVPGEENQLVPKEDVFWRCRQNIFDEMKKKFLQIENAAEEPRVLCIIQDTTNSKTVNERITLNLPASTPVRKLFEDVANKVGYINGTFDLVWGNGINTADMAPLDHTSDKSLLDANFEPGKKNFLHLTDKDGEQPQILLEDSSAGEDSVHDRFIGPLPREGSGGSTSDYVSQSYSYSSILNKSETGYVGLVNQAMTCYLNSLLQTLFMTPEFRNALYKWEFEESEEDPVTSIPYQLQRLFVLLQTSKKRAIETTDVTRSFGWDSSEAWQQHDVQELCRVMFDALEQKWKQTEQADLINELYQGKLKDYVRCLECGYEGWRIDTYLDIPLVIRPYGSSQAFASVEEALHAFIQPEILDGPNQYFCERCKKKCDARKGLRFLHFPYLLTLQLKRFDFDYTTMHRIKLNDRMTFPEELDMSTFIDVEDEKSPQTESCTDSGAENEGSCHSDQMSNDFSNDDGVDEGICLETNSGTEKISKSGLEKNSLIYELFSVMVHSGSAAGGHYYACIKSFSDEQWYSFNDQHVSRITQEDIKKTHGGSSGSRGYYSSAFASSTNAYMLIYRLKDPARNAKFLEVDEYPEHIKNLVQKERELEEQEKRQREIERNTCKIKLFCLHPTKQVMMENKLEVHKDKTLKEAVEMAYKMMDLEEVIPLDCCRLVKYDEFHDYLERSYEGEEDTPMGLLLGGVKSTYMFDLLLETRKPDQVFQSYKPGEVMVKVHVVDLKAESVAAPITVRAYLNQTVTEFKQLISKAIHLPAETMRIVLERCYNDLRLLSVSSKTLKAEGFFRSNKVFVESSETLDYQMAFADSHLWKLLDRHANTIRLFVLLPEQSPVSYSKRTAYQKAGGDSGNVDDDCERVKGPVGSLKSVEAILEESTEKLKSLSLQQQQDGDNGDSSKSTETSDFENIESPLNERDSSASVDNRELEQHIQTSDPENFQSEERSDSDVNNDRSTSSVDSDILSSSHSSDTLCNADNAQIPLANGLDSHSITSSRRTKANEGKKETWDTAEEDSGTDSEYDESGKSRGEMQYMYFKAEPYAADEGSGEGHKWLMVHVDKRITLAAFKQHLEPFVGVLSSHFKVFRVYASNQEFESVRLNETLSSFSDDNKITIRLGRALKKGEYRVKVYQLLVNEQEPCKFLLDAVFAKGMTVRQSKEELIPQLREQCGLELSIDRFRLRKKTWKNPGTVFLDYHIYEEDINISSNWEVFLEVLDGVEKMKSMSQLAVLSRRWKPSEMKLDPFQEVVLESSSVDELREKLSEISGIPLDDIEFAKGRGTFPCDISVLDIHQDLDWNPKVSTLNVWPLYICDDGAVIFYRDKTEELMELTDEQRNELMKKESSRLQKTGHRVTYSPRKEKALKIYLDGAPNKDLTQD
Summary of the method: as §1

USP48 = biological target: T3, USP48 (UniProt Q86UV5)
T3 sequence (whole entry): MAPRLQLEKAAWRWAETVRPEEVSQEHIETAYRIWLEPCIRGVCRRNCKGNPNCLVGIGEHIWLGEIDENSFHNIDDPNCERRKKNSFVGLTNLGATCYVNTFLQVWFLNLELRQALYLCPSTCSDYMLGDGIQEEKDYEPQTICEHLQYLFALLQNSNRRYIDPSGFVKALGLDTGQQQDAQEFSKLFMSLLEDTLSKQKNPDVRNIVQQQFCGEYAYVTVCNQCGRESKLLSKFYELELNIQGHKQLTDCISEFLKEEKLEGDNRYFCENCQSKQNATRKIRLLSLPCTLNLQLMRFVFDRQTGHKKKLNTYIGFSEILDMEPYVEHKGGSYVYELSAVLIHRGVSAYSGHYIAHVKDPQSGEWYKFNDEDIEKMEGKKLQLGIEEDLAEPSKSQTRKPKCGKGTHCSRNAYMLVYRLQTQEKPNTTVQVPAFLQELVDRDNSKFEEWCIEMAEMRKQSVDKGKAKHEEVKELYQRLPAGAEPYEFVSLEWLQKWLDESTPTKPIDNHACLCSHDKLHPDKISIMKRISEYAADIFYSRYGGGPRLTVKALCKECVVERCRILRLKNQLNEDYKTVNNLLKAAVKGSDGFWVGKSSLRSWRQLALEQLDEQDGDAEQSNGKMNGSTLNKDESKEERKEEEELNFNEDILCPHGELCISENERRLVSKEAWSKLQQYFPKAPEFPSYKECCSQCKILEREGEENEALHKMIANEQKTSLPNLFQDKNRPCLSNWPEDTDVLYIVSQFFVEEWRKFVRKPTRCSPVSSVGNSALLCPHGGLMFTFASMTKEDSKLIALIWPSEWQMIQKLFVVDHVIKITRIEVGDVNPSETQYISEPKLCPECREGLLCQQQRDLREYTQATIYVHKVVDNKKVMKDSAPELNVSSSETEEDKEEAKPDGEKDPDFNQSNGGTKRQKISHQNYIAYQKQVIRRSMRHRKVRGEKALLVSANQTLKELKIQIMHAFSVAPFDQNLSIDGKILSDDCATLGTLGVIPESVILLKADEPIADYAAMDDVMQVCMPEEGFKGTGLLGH
Summary of the method: as §1

USP5 = biological target: T4, USP5 (UniProt P45974)
T4 sequence (whole entry): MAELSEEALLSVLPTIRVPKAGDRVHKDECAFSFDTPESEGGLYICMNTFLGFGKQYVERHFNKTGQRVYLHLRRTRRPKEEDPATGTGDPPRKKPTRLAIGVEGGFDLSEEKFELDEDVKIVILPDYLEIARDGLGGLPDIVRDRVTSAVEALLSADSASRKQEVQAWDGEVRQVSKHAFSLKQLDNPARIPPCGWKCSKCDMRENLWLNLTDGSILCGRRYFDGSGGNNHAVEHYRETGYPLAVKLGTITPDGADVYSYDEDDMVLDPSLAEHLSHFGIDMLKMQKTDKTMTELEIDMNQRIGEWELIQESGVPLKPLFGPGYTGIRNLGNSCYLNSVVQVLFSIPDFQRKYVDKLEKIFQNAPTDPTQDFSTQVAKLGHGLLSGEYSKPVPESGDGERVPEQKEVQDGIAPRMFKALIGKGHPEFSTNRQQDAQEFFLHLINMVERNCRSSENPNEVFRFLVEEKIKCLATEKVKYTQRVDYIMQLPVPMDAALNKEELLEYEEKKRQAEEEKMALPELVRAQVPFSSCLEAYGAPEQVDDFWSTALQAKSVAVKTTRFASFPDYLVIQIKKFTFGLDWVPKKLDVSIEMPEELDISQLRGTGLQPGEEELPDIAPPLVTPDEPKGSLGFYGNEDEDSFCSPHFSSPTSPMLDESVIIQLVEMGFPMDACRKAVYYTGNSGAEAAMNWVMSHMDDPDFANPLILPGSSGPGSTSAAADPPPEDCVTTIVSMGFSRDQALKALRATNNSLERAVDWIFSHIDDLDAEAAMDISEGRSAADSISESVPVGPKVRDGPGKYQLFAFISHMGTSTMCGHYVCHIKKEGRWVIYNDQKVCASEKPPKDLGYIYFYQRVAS
Summary of the method: as §1

USP54 = USP54 (UniProt Q70EL1)
Summary of the method: as §1

USP7 = USP7 (UniProt Q93009)
Summary of the method: as §1

USP8 = biological target: T5, USP8 (UniProt P40818)
T5 sequence (whole entry): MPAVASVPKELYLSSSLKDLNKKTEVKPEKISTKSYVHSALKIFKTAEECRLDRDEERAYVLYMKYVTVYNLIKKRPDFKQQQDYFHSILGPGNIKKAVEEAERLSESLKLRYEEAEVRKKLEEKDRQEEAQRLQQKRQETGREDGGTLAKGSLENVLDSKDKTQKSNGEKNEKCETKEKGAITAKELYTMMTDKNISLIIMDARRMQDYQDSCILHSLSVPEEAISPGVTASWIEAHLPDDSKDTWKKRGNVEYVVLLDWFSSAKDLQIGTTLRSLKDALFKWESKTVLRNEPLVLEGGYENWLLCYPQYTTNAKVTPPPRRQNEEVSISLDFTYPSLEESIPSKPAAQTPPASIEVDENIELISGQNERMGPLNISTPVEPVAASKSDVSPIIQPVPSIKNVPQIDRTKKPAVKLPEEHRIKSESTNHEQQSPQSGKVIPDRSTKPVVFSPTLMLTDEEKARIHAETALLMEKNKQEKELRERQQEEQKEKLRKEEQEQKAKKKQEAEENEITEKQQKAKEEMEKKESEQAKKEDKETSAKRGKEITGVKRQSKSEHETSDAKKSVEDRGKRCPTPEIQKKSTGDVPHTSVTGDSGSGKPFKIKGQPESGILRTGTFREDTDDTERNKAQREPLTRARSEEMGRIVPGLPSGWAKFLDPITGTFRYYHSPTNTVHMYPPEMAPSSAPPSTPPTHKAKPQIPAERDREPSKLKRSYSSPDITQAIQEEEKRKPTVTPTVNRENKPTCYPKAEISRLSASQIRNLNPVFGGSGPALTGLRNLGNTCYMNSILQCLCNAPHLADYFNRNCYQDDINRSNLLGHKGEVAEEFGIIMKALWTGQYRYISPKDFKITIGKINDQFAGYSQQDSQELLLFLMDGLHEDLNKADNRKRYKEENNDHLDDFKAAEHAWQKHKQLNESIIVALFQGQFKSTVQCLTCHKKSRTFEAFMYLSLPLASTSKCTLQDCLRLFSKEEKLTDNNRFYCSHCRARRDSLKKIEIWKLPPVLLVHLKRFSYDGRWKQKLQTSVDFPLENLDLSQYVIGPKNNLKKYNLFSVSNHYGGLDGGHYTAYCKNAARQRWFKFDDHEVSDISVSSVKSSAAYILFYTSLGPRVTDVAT
Summary of the method: as §1

Measured: log2 ratio of Biotin-Ahx-Ub-VS probe labelling

Chain of USP54 (Q70EL1 whole entry): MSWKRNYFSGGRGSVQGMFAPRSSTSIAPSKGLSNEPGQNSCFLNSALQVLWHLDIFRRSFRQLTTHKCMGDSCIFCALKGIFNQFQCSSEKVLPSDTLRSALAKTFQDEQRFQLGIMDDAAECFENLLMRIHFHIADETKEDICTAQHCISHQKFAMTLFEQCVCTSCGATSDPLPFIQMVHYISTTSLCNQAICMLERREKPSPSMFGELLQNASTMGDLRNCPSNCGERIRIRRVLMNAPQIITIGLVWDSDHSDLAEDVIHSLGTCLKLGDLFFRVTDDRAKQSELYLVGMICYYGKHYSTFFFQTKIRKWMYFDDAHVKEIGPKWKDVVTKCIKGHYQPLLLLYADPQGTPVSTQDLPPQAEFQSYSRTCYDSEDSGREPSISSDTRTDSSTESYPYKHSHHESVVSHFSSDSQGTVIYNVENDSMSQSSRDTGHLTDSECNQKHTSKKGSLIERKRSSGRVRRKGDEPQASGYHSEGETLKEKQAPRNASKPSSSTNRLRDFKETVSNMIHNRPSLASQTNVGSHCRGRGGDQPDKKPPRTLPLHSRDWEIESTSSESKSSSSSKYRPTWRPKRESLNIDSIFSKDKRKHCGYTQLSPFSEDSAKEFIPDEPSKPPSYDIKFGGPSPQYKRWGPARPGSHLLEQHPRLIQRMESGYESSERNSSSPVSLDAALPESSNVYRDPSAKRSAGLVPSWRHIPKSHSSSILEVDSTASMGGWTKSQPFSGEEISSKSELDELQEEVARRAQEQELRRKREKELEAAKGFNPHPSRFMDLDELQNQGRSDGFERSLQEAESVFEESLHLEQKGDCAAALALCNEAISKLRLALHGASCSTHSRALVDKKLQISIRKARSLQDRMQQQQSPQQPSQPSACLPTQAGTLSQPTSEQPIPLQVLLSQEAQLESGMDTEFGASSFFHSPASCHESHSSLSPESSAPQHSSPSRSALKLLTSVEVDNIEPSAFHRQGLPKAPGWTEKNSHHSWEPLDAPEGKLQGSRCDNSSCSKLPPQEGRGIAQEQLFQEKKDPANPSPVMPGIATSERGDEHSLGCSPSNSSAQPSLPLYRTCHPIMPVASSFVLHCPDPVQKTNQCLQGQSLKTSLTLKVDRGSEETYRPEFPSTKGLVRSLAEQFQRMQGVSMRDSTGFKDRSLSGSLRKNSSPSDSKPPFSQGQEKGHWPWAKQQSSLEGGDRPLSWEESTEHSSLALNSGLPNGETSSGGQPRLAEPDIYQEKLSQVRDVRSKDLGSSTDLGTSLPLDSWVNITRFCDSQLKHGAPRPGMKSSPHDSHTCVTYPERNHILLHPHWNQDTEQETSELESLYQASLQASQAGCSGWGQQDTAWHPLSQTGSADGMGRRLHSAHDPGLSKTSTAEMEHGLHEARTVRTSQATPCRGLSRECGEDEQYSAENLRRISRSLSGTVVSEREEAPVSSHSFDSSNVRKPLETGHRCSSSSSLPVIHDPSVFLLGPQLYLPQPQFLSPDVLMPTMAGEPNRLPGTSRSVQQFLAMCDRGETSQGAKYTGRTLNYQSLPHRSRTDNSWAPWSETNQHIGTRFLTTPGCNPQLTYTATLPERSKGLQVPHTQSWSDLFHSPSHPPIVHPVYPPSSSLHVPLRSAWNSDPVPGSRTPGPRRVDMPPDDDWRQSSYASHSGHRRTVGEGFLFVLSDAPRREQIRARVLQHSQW
Chain of USP7 (Q93009 whole entry, looked up): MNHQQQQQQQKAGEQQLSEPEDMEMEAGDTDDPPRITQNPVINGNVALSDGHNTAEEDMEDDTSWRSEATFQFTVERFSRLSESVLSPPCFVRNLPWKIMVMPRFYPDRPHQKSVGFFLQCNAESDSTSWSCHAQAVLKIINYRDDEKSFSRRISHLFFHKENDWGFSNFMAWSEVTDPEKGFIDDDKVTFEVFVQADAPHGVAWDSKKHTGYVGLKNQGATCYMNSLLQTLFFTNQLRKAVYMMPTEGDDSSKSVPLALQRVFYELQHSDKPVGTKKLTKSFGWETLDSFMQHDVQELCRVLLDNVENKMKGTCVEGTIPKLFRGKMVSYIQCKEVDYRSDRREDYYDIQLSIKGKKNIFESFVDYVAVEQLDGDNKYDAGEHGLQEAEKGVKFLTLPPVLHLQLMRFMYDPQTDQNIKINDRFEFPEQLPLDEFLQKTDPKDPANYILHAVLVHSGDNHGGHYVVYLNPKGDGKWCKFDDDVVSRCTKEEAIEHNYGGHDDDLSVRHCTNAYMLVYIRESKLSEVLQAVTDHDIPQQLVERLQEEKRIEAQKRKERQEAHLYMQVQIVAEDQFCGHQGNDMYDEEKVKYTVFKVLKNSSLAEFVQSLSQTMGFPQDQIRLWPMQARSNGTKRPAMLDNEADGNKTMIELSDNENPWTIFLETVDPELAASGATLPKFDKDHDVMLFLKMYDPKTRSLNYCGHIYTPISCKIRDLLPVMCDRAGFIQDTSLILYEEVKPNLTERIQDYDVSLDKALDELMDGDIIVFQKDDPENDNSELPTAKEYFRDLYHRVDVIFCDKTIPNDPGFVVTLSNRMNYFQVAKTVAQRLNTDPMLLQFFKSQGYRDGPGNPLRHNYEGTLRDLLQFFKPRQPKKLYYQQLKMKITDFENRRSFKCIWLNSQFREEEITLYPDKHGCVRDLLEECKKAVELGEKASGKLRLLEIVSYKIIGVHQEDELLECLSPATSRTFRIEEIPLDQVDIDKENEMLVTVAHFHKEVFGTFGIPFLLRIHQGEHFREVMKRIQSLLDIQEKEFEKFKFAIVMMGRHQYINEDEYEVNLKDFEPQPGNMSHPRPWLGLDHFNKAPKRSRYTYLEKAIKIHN
Chain of USP46 (P62068 whole entry): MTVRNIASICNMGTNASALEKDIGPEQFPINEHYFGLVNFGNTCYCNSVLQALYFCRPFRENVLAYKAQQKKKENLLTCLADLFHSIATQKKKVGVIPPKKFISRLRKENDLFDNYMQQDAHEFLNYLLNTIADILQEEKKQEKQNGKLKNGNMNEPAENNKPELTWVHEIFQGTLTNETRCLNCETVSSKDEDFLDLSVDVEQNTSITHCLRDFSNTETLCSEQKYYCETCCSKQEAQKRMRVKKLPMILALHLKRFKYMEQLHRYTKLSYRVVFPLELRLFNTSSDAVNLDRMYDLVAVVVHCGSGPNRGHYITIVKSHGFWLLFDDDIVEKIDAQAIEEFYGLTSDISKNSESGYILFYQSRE

CC1Cc2ccccc2N1C(=O)CCl (stereo not drawn)
inactive: USP42 -0.0391 | USP46 -0.226 | USP47 -0.675 | USP48 -0.686 | USP5 0.363 | USP54 0.538 | USP8 -0.238
active: USP7 -1.33
